Reference: PubChem BioAssay (NCATS)
Several values for one entry are separate records, joined by “and”; a condition that tells them apart may be missing. Equal entries are not always repeated. Inconclusive results are not listed. Activity calls are given as the source filed them. Calls follow the shape of the dose curve; as a rule, active = well fitted curve in the direction sought with a large enough effect; inconclusive = small, poorly fitted or top-dose-only effect, or another doubt; inactive = no such curve, though single readings can be large; an effect the other way counts as inactive or inconclusive.

Columns and labels:
[1] = molecular target: Cellular tumor antigen p53 (Homo sapiens) (UniProt P04637); assay: Primary qHTS for small molecule compounds that upregulate eGFP-tagged delta133p53alpha (in N-terminal) cells. (AID 2060322); details: NCI-H358 eGFP-delta133p53alpha fluorescence, 24 h; activation: active compounds read high;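 also: cells pre-induced with doxycycline then dosed without doxycycline; series mostly up to about 56 µM; 0% = DMSO vehicle and 100% = reference activator; nearly all actives have a fitted effect of over 75% in size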
Chain of Cellular tumor antigen p53 (Homo sapiens) (P04637 whole entry, looked up): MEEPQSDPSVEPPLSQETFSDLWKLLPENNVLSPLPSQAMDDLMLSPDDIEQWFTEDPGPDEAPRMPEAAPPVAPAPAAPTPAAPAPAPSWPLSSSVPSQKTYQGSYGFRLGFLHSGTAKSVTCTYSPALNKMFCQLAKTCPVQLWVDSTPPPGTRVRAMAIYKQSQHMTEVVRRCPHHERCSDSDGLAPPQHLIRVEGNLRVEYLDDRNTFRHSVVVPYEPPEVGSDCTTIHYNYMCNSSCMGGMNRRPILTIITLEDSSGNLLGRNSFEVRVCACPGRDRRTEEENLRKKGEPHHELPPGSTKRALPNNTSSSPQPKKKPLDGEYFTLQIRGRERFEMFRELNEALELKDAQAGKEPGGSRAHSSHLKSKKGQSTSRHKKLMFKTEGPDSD
Summary of the method: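 NCI-H358 cells pre-induced 24 h with 10 ng/ml doxycycline for eGFP-delta133p53alpha, plated dox-free and exposed 24 h at 37C to titrated compounds. Fixed, Hoechst-stained; gated GFP peak intensity by laser scanning cytometry, normalized to DMSO (0%) and 57.5 uM 5-azacytidine (100%).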

[2] = molecular target: Aldehyde dehydrogenase, mitochondrial (Homo sapiens) (UniProt P05091); assay: qHTS for Inhibitors of the Aldehyde Dehydrogenase Family (ALDH2) Primary screen (AID 2061308);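 also: plate controls were vehicle for no effect and reference inhibitor for full effect; nearly all actives have a fitted effect of over 55% in size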
[3] = molecular target: Retinaldehyde dehydrogenase 3 (Homo sapiens) (UniProt P47895); assay: qHTS for Inhibitors of the Aldehyde Dehydrogenase Family (ALDH1A3) Validation screen (AID 2061312); also: % is scaled to controls: 0 for no effect and ±100 for the full control effect; nearly all actives have a fitted effect of over 45% in size
[4] = molecular target: Retinaldehyde dehydrogenase 3 (Homo sapiens) (UniProt P47895); assay: qHTS for Inhibitors of the Aldehyde Dehydrogenase Family (ALDH1A3) Primary screen (AID 2061315);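 also: plate controls were DMSO vehicle for no effect and reference inhibitor for full effect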
[5] = molecular target: Retinaldehyde dehydrogenase 3 (Homo sapiens) (UniProt P47895); assay: qHTS for Inhibitors of the Aldehyde Dehydrogenase Family (ALDH1A3) Confirmatory screens (AID 2061311); also: % is scaled to controls: 0 for no effect and ±100 for the full control effect; nearly all actives have a fitted effect of over 60% in size

CCCCCn1cc(C(=O)Oc2cccc3cccnc23)c2ccccc21
inactive: activation [1] -4.77% | Potency [2] | Potency [3] | Potency [4]

C/C=C(/C)C1C=CC2CC(C)CC(C)C2C1/C(O)=C1\C(=O)NC(CC(C)(O)C(=O)O)C1=O (centres undefined)
inactive: activation [1] -26% | Potency [2] | Potency [5] | Potency [4]

Cc1ccccc1CN1CCC(N2CCC(n3c(=O)[nH]c4ccccc43)CC2)CC1
inactive: activation [1] -15.8% | Potency [2] | Potency [3] | Potency [4]

CCN1C[C@]2(OC(=O)c3ccccc3NC(C)=O)CC[C@H](OC)[C@@]34[C@@H]2C[C@@H]([C@@H]13)[C@@]1(O)C[C@H](OC)[C@H]2C[C@@H]4[C@]1(O)[C@H]2OC
inactive: activation [1] -6.68% | Potency [2] | Potency [3] | Potency [4]

CCc1nn(C)c(C(=O)NCc2ccc(Oc3ccc(C)cc3)cc2)c1Cl
inactive: activation [1] 1.43% | Potency [2] | Potency [3] | Potency [4]

Cc1cn(C[C@H](N)C(=O)O)c(=O)n(Cc2cc(-c3ccccc3)sc2C(=O)O)c1=O
inactive: activation [1] 8.11% | Potency [2] | Potency [3] | Potency [4]

CN(C(=O)Cc1ccccc1)C(CN1CCCC1)c1ccccc1 (centres undefined)
inactive: activation [1] -0.477% | Potency [2] | Potency [3] | Potency [4]

CC(=O)N(C)c1cccc(-c2ccnc3c(C(=O)c4cccs4)cnn23)c1
inactive: activation [1] -3.13% and 5.73% | Potency [2] | Potency [3] | Potency [4]

COc1cccc(NCC(F)Cn2c3ccc(Br)cc3c3cc(Br)ccc32)c1 (centres undefined)
inactive: activation [1] 8.11% | Potency [2] | Potency [3] | Potency [4]

CN1[C@@H]2CC[C@H]1CC(OC(=O)C1C=Nc3ccccc31)C2 (some centres undefined)
inactive: activation [1] -7.64% | Potency [2] | Potency [3] | Potency [4]

CCOC(=O)c1cncn1C(C)c1ccccc1 (centres undefined)
inactive: activation [1] 10% and 2.86% | Potency [2] | Potency [3] | Potency [4]

Cc1cccc(NC(=O)NC2N=C(c3ccccc3)c3ccccc3N(CC(=O)c3ccccc3C)C2=O)c1 (centres undefined)
inactive: activation [1] -13.8% | Potency [2] | Potency [3] | Potency [4]

CCOC(=O)c1ccc(-c2ccc(OC(=O)N(C)Cc3cccc(-c4ccncc4)c3)cc2)cc1
inactive: activation [1] -12.9% | Potency [2] | Potency [3] | Potency [4]

CCCCCn1cc(C(=O)Cc2ccccc2OC)c2ccccc21
inactive: activation [1] 3.34% | Potency [2] | Potency [3] | Potency [4]

CC(=O)NCCCOc1ccc(C(=O)N2CCC(N3C(=O)CCc4ccccc43)CC2)cc1
inactive: activation [1] -10.5% | Potency [2] | Potency [3] | Potency [4]

Clc1ccc(OCC2=NCCN2)cc1Cl
inactive: activation [1] -0.955% | Potency [2] | Potency [3] | Potency [4]

c1ccc(C2(c3ccccc3)OC[C@@H]([C@H]3CCCCN3)O2)cc1
inactive: activation [1] 2.86% | Potency [2] | Potency [3] | Potency [4]

CN1C(=O)CN=C(c2ccccc2Cl)c2cc(Cl)ccc21
inactive: activation [1] -10% | Potency [2] | Potency [3] | Potency [4]

CN=C(NS(=O)(=O)c1ccc(Cl)cc1)N1C[C@H](c2ccccc2)C(c2ccc(Cl)cc2)=N1
inactive: activation [1] 1.91% | Potency [2] | Potency [3] | Potency [4]

Cc1ccc2c(c1)[C@H]1CN(C)CC[C@H]1N2C(=O)CSc1nnnn1-c1ccc(Cl)cc1
inactive: activation [1] -6.68% | Potency [2] | Potency [3] | Potency [4]

N#Cc1ccccc1-c1cc(-c2ccccn2)cn(-c2ccccc2)c1=O
inactive: activation [1] 10.5% | Potency [2] | Potency [3] | Potency [4]

CCOC(=O)C1(CCc2ccccc2)CCN(Cc2ccc(NC(C)=O)cc2)CC1
inactive: activation [1] -12.4% | Potency [2] | Potency [3] | Potency [4]

CN1C2CCC1CC(OC(=O)N1Cc3ccccc3NC1=O)C2 (centres undefined)
inactive: activation [1] 1.43% | Potency [2] | Potency [3] | Potency [4]

Cc1c(Cl)cccc1S(=O)(=O)Nc1nc(CC(=O)N2CCN(C)CC2)cs1
inactive: activation [1] -6.21% | Potency [2] | Potency [3] | Potency [4]

O=C(NCCN1CCC2(CC1)C(=O)NCN2c1cccc(F)c1)c1ccc(F)c(F)c1
inactive: activation [1] 18.1% | Potency [2] | Potency [3] | Potency [4]

CN1C(=O)[C@@H](Cc2c[nH]c3ccccc23)N=C(c2ccccc2F)c2ccccc21
inactive: activation [1] 15.8% | Potency [2] | Potency [3] | Potency [4]

CNC(=O)N1N=C(c2ccc(N)cc2)c2cc3c(cc2CC1C)OCO3 (centres undefined)
inactive: activation [1] 34.7% | Potency [2] | Potency [3] | Potency [4]

Cn1ncnc1COc1nn2c(-c3c(F)cccc3F)nnc2cc1C1CCC1
inactive: activation [1] -7.16% | Potency [2] | Potency [3] | Potency [4]

CCCCN1[C@@H]2CC[C@H]1CC(OC(c1ccc(F)cc1)c1ccc(F)cc1)C2 (some centres undefined)
inactive: activation [1] 2.39% | Potency [2] | Potency [3] | Potency [4]

C[C@H](NC(=O)Cc1cc(F)cc(F)c1)C(=O)N[C@@H]1N=C(c2ccccc2)c2ccccc2N(C)C1=O
inactive: activation [1] 21% | Potency [2] | Potency [3] | Potency [4]

CC1(C)C(=O)N(c2ccc(C#N)c(C(F)(F)F)c2)C(=O)N1CCCCO
inactive: activation [1] -17.7% | Potency [2] | Potency [3] | Potency [4]
